In PubChem BioAssay (NCATS):
Values joined by “and” are separate entries in the source; they are usually repeats but may differ in a detail not shown here. Identical values can stand only once. Results filed as inconclusive are left out. Entries that show only a call come without a potency. A number with no mark means an inactive call. Active and inactive are the calls of the source. Calls follow the shape of the dose curve; as a rule, active = well fitted inhibition curve with a large enough effect; inconclusive = small, poorly fitted or top-dose-only effect; inactive = flat fitted curve, though single readings scatter. Residues, ends and D or L forms follow the SMILES beside them. *: point of attachment. Cbz = O=C(OCc1ccccc1)*

These compounds were tested against Phospholipid hydroperoxide glutathione peroxidase GPX4 (Homo sapiens) (UniProt P36969) (assay: Primary qHTS Assay for Inhibitors of Recombinant Selenoprotein Glutathione Peroxidase 4 (GPX4) (AID 1845192; also: nearly all actives have a fitted effect of over 65% in size)). Details: recombinant GPX4, GR-coupled NADPH fluorescence, 15 min; series mostly up to 50 µM.
Source text: Assay Provider: Elias S.J. Arner MD PhD.
Department of Medical Biochemistry and Biophysics
Karolinska Institutet, Solna, Stockholm, Sweden
Selenoprotein glutathione peroxidases (GPX), like the ubiquitously expressed GPX1 and the ferroptosis modulator GPX4, enact their antioxidant activities by reducing hydroperoxides using glutathione. […] GPX1 and GPX4 inhibitors have thus shown promise as anti-cancer agents. Existing inhibitors are often promiscuous, or modulate GPX activity only indirectly, so novel direct inhibitors identified through screening against GPX1 and GPX4 could be valuable. Here, we developed optimized glutathione reductase (GR)-coupled GPX assays for the biochemical high-throughput screen (HTS) of almost 12,000 compounds with known mechanisms of action. Initial hits were triaged using a GR counter-screen, assessed for isoform specificity using a separate GPX2 assay, and were assessed for general selenocysteine-targeting activity using a thioredoxin reductase (TXNRD1) assay. With this suite of assays, we identified novel GPX1/GPX2- and GPX4-specific inhibitors and can here present a validated pipeline for future discovery research for selenoprotein-targeting agents.
SEQUENCE No. (e.g., 1, 2, 3, etc.); […] (e.g., Cells, Incubation, Reagent, etc.); VALUE; DESCRIPTION.
1; Reagent 1; 3 uL; 333.33 nM GPx4 enzyme or no enzyme control in 1536-well, black, solid Greiner assay plate.
2; Compound; 25 nL; Kalypsis pin tool (Wako USA) equipped with a 1536-well pin head.
3; Incubation; 30 min; room temperature.
4; Reagent 2; 1 uL; 500 nM GR, 5 mM GSH, 2.5 mM NADPH solution
5; Reagent 3; 1 uL; 2.5 mM CHP in 50% EtOH.
6; Detection; Fluorescence; ViewLux microplate reader, excitation 340 nm and emission 450 nm.
7; Incubation; 15 min; room temperature.
8; Detection; Fluorescence; ViewLux microplate reader, excitation 340 nm and emission 450 nm.
NOTES (numbers refer to Sequence numbers above)
1. 3 µL of 333.33 nM GPX4 and 0.016% BSA in assay buffer (50 mM Tris-HCl, 2 mM EDTA (pH 7.5), 150 mM NaCl) was added to columns 3-48 of 1536-well plates using a BioRAPTR Flying Reagent Dispenser (Let's Go Robotics (LGR), Carlsbad, CA). A no-enzyme control (0.01% BSA in TES assay buffer) was added to columns 1-2.
2. 25 nL, library and DMSO controls were added to each well with a pin tool (Kalypsys).
3. The assay plates were incubated for 30 minutes at room temperature.
4. 1 µL of master mix (500 nM glutathione reductase (GR), 5 mM reduced glutathione (GSH), 2.5 mM NADPH in assay buffer) was added.
5. 1 µL of cumene hydroperoxide (CHP) ([2.5 mM] in 50% EtOH) was then added within 5 minutes to initiate the reaction. Final concentrations were: 200 nM GPX4, 1 mM GSH, 0.5 mM CHP, 0.5 mM NADPH, 100 nM GR, 0.01% BSA.
6. Initial fluorescence readout (t=0) at 340/450 nm was measured using a ViewLux multimodal detector (PerkinElmer, Waltham, MA).
8. Endpoint fluorescence readout (t=15) at 340/450 nm was measured 15 min after room temperature incubation.
Potency is read from the fitted curve at half-maximal effect.

Phospholipid hydroperoxide glutathione peroxidase GPX4 (Homo sapiens), sequence (P36969 whole entry, looked up): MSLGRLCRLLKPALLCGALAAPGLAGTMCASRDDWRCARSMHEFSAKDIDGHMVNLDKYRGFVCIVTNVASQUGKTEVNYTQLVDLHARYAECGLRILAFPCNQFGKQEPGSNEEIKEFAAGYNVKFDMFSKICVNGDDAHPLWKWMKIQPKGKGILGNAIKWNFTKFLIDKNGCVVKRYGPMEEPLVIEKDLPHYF

SMILES | Potency | activity change, negative = inhibition
C=C(C)[C@@H]1CC[C@]2(C(=O)O)CC[C@]3(C)[C@H](CC[C@@H]4[C@@]5(C)CC[C@H](O)C(C)(C)[C@@H]5CC[C@]43C)[C@@H]12 | inactive | 
CN(C)c1ccc(C(=O)NCCCCCCC(=O)NO)cc1 | inactive | 
CC(O)(C#Cc1ccc2c(c1)N(c1nc(N)ncc1Cl)CC2)c1nccs1 (stereo not given) | inactive | 
CCCCCCCCc1ccc(CCC(N)(CO)CO)cc1 | inactive | 
O=C(O)CCCCCC(=O)NN=C1CCCC1 | inactive | 
CCc1c(O)cc(O)c(C(=O)c2ccc(OCCN3CCOCC3)c(OC)c2)c1CC(=O)N(CCOC)CCOC | inactive | 
COc1cc(OC)c(NC(=O)Nc2cc(C)on2)cc1Cl | inactive | 
COc1cc(C(C)C)c(Oc2cnc(NC(CO)CO)nc2N)cc1I | inactive | 
O=C(Nc1ccc(Oc2ccnc3[nH]ccc23)c(F)c1)c1cccn(-c2ccc(F)cc2)c1=O | inactive | 
CCOC(=O)[C@@H](N)Cc1ccc(-c2cc(O[C@H](c3ccc(Cl)cc3-n3ccc(C)n3)C(F)(F)F)nc(N)n2)cc1 | inactive | 
CCN(CC)Cc1ccc2cc(COC(=O)Nc3ccc(C(=O)NO)cc3)ccc2c1 | inactive | 
Cc1ccc(-n2[nH]c(C)c(N=Nc3cccc(-c4cccc(C(=O)O)c4)c3O)c2=O)cc1C | inactive | 
O=C1CSC(=O)N1C(CCc1ccncc1)COc1ccc(-c2cccc([N+](=O)[O-])c2)cc1 (stereo not given) | inactive | 
NC(=O)Nc1sc(-c2ccc(F)cc2)cc1C(N)=O | inactive | 
O=C(CCCCCCC(=O)Nc1cccnc1)NO | inactive | 
NC(=O)c1cccc(-c2cccc(OC(=O)NC3CCCCC3)c2)c1 | inactive | 
C[C@@H]1C(=O)O[C@H]2CC34[C@H]5C[C@@H](C(C)(C)C)C36[C@H](OC(=O)[C@@H]6O)O[C@@]4(C(=O)O5)[C@]21O (stereo not given in full) | inactive | 
c1cc(N[C@@H]2CCNC2)nc(-c2cnc3ccc(-c4cn[nH]c4)cn23)c1 | 25.5 µM (active) | 
C[C@H](NC(=O)Cc1cc(F)cc(F)c1)C(=O)N[C@H](C(=O)OC(C)(C)C)c1ccccc1 | inactive | 
C=CC(=O)N1CCc2ccc(-n3c(=O)ccc4cnc5ccc(-c6cnn(C)c6)cc5c43)cc21 | inactive | 

SMILES | Potency | activity change, negative = inhibition
Cn1cc(-c2cnn3c(N)c(Br)c([C@H]4CCCNC4)nc23)cn1 | inactive | 
OC[C@H]1OC(O)C[C@@H](O)[C@H]1O (stereo not given in full) | inactive | 
CCN(C(=O)c1c(O)c2c(Cl)cccc2n(C)c1=O)c1ccccc1 | inactive | 
COc1cc(C[C@@H](CO)[C@H](CO)Cc2ccc(O)c(OC)c2)ccc1O | inactive | 
C=C[C@@H]1CN2CCC1C[C@H]2[C@H](O)c1ccnc2ccc(OC)cc12 (stereo not given in full) | inactive | 
COc1cc(O)c2c(c1)C1OC1C[C@H](O)[C@H](O)C(=O)C=CC[C@H](C)OC2=O (stereo not given in full) | inactive | 
CC(C)C[C@@H](C=O)NC(=O)[C@H](CC(C)C)NC(=O)[C@H](CC(C)C)NC(=O)OCc1ccccc1 (Cbz-Leu-Leu-Leu-aldehyde) | inactive | 
Cc1ncc(-c2ccnc(Nc3ccc(S(C)(=O)=O)cc3)n2)n1C(C)C | inactive | 
CN(C)CC(=O)N1CCC(c2ccc(NC(=O)c3ncc(C#N)[nH]3)c(C3=CCCCC3)c2)CC1 | inactive | 
Cc1cnc(Nc2ccc(N3CCN(C)CC3)cc2)nc1Nc1cccc(S(=O)(=O)NC(C)(C)C)c1 | inactive | 
CC(=O)O[C@H]1C[C@@H]2CC[C@H]3[C@H]4C[C@H]([N+]5(C)CCCCC5)[C@@H](OC(C)=O)[C@@]4(C)CC[C@@H]3[C@@]2(C)C[C@H]1[N+]1(C)CCCCC1 | inactive | 
Nc1ccc(C(=O)Nc2cccc(-c3nc(N4CCOCC4)c4oc5ncccc5c4n3)c2)cn1 | inactive | 
C=Cc1c(C)c2cc3nc(cc4[nH]c(cc5nc(cc1[nH]2)C(C)=C5CCC(=O)O)c(CCC(=O)OC)c4C)[C@@]1(C)C3=CC=C(C(=O)OC)[C@H]1C(=O)OC | inactive | 
COc1cccc2c1C(=O)c1c(O)c3c(c(O)c1C2=O)C[C@@](O)(C(=O)CO)C[C@@H]3O[C@H]1C[C@H](N)[C@H](OC2CCCCO2)[C@H](C)O1 (stereo not given in full) | inactive | 
Cn1cc(C[C@@H](N)C(=O)O)c2ccccc21 |  | 0.696% [at 9.73 µM]
O=C(Nc1cc2cc[nH]c2cn1)c1ccccc1 | inactive | 
CCC[C@H]1C[C@H](C(=O)N[C@@H]([C@@H]2O[C@@H](SC)[C@@H](O)[C@@H](O)[C@@H]2O)[C@H](C)Cl)N(C)C1 | inactive | 
CC(C)C[C@H](NC(=O)[C@@H](NC(=O)c1cccc(-c2ccccc2)n1)[C@@H](C)O)B(O)O | inactive | 
c1coc(CNc2ncnc3nc[nH]c23)c1 | inactive | 
Nc1ccn(C[C@@H](CO)OCP(=O)(O)O)c(=O)n1 |  | 4.75% [at 0.409 µM] and -14.5% [at 9.73 µM]
